Among all 340,000 compounds or so, about 1,700 (0.5%) were called active. Roughly 2% stayed inconclusive and do not appear here. Cut-off read from the data, not from the text of the source: active = activity change below about -65%; inconclusive = mostly about -30% to -63%; inactive = weaker than that. Many of the other results were omitted from the sample, so actives are more common in it than they were.
Each molecule was assayed on CtBP / adenovirus E1A interaction (AlphaScreen) (assay: qHTS Assay for Inhibitors of the CtBP/E1A Interaction). Details: AlphaScreen GST-E1A/His-CtBP binding, 1536-well; stronger effect = lower value.
Description: Carboxyl-terminal binding protein (CtBP) is a co-repressor for many transcription factors. […] Our studies have shown that CtBP is overexpressed in multiple human cancers, including lung, breast, and head and neck cancers. In particular, it is over-expressed in 50% of primary lung cancer and 90% of metastatic lesions. CtBP suppresses epithelial-specific genes as well as genes critical for apoptosis, providing the underlying molecular mechanism for its role in tumorigenesis. […] Based on the above data, we hypothesize that 1) CtBP suppresses the pro-apoptotic and epithelial genes, therefore overexpressed CtBP in human cancer cells increases EMT and cancer survival; 2) decreasing CtBP's function represents a targeted therapy for lung cancer and potentially multiple cancer types. As a co-repressor, CtBP binds to E1A and other transcription factors through a conserved peptide motif to carry out its action. Inhibiting this interaction using small molecules can potentially serve as effective cancer therapeutics.
To this end, we have developed a homogenous AlphaScreen assay targeting the CtBP/E1A interaction. We performed a large scale HTS of the Molecular Libraries Small Molecule Repository (MLSMR) to identify inhibitors of the CtBP/E1A interaction as potential anti-cancer therapeutics. Compounds identified can also be used as chemical probes to better understand the biological functions of CtBP.
NIH Chemical Genomics Center [NCGC]
NIH Molecular Libraries Probe Centers Network [MLPCN]
Assay Submitter (PI): Rui Zhao, University of Colorado Denver
The first step of the 5uL AlphaScreen assay is to dispense assay buffer (50 mM Tris, pH 8.0, 300 mM NaCl, 0.05% BSA, 0.02% Tween 20, 1 mM TCEP) into a Greiner 1536 white solid bottom microtiter plate (789175-F). Five microliters is added to Column 1, 4 uL is added to Column 2 and 3 uL is added to Columns 3 through 48. A 5X protein solution (125 nM GST-E1A protein + 125 nM His-tagged CtBP protein) is mixed and 1 uL is dispensed to Columns 3-48. Using a 1536 pintool, 23 nL of compound is transferred to the assay plate and the plate is incubated with a lid at 37 deg C in the dark for two hours. A solution of 5X AlphaScreen beads is mixed (50 ug/mL Glutathione linked donor beads + Nickel chelated acceptor beads) and 1 uL is dispensed to Columns 2-48. The assay plate is incubated for one hour, with a lid, at 37 deg C in the dark. The plate is read using a Perkin Elmer Envision using an AlphaScreen protocol.
% is set by controls: 0 for no effect and ±100 for the full control effect.

Q: For `O=C(CSc1cccc2cccnc12)N/N=C/c1cccnc1`, which activity change is on record?
A: Its activity change is -93.9% (active).

Q: `COCC1CCCCN1C(=O)c1cc(COc2ccc(C)c(C)c2)on1` (stereo not given) was tested. Which activity change did it give?
A: Its activity change is -0.436% (inactive).

Q: `CCOC(=O)[C@]12CCCC=C1N(Cc1ccc3c(c1)OCO3)C(=O)[C@H](CC(=O)NCc1cccs1)C2` was tested. Which activity change did it give?
A: The activity change was -17.2% (inactive).

Q: `O=C(NCCOc1ccccc1)c1ccccc1F` was tested. Which activity change did it give?
A: Its activity change is 0.486% (inactive).

Q: For `O=C1c2ccccc2C(=O)c2c1cccc2N1CCN(CCO)CC1`, which activity change is on record?
A: Its activity change is -25.7% (inactive).

Q: With `COc1ccc(/C=N/NC(=O)c2ccncc2)cc1CN1CCCc2ccccc21` as the molecule, how does the activity change read?
A: The activity change was 13.2% (inactive).

Q: With `CC(C)c1c(C(=O)N/N=C/c2ccccc2C(=O)O)nnn1-c1nonc1N` as the molecule, how does the activity change read?
A: Its activity change is 18.7% (inactive).

Q: For `CCCCNC(=O)C[C@@H]1C[C@@]2(C(=O)OC)CC(C)(C)CC=C2N(Cc2ccco2)C1=O`, which activity change is on record?
A: Its activity change is 2.24% (inactive).

Q: `Cc1ccc(C(=O)NNC(=O)c2ccncc2)cc1S(=O)(=O)N1CCCCC1` was tested. Which activity change did it give?
A: The activity change was -2.42% (inactive).

Q: For `CCN(CC)C(=O)CSc1nc2ccccc2o1`, which activity change is on record?
A: Its activity change is 4.11% (inactive).

Q: With `Cc1cc([N+](=O)[O-])c(N2CCC[C@@H]2C(=O)O)c([N+](=O)[O-])c1` as the molecule, how does the activity change read?
A: Its activity change is 4.03% (inactive).

Q: `CC(=O)Nc1cc(-c2ccccc2N(C)C)cn2c(-c3ccc(F)c(Cl)c3)cnc12` was tested. Which activity change did it give?
A: Its activity change is -22.9% (inactive).

Q: Which activity change does the source give for `O=C(COC(=O)c1ccccn1)NNC(=O)c1ccc(Br)cc1` here?
A: The activity change was -15.7% (inactive).

Q: How did the activity change turn out when `O=C(NC1CCCCC1)C(c1cc2ccccc2o1)n1c(=O)c(-c2ccco2)nc2ccccc21` (stereo not given) was run?
A: The activity change was 6.62% (inactive).

Q: Which activity change does the source give for `O=C(CSc1nc2ccccc2o1)N1CCN(c2ccc(Cl)cc2)CC1` here?
A: The activity change was -0.51% (inactive).

Q: Which activity change does the source give for `O=Nc1c(O)cc(O)c2ccccc12` here?
A: Its activity change is -6.15% (inactive).

Q: `Cc1cc(Nc2ccc(N3CCOCC3)cc2)c2cccc(C)c2n1` was tested. Which activity change did it give?
A: Its activity change is -16.1% (inactive).

Q: `Oc1ccc2ccccc2c1N=Nc1nccs1` was tested. Which activity change did it give?
A: The activity change was -93.9% (active).

Q: For `CC1(C(=O)NCc2ccc3c(c2)OCO3)CCN1C(=O)Cc1cccc2ccccc12` (stereo not given), which activity change is on record?
A: The activity change was -3.05% (inactive).

Q: `O=C(CSc1nc2ccccc2o1)N/N=C/c1ccccc1C(=O)O` was tested. Which activity change did it give?
A: The activity change was -92.7% (active).

Q: Which activity change does the source give for `CCCC/C=C/c1cccc2nncn12` here?
A: The activity change was 2.58% (inactive).

Q: For `Cc1c(Cl)c([N+](=O)[O-])nn1Cc1ccc(C(=O)N/N=C\c2cc(Cl)ccc2O)o1`, which activity change is on record?
A: Its activity change is -70.3% (active).

Q: With `COc1cccc(C(NC(C)=O)c2nc(-c3cnc4ccccc4c3)cs2)c1` (stereo not given) as the molecule, how does the activity change read?
A: Its activity change is -20.3% (inactive).

Q: How did the activity change turn out when `O=C(Nc1ccc(Cl)cc1)C1Cc2c(-c3ccc4c(c3)OCO4)ccnc2O1` (stereo not given) was run?
A: Its activity change is -5.12% (inactive).

Q: `COc1ccc(CC(=O)NCC(=O)N/N=C/c2cc(Br)ccc2OC)cc1` was tested. Which activity change did it give?
A: The activity change was -87.6% (active).

Reference: PubChem BioAssay AID651724 (National Center for Advancing Translational Sciences (NCATS), 2012)
